# According to PubChem BioAssay (Tox21):
# Values without a mark were called inactive. Results filed as inconclusive are left out. A call without a number means that no potency is given here. Activity calls are given as the source filed them. Calls follow the shape of the dose curve; as a rule, active = well fitted curve in the direction sought with a large enough effect in the repeat runs; inconclusive = weak or mixed curves; inactive = no such curve, though single readings can be large; an effect the other way counts as inactive or inconclusive.
# Tests used:
# [1] = qHTS RealTime-Glo MT Cell Viability Assay in HEK293 cells - 40 hour (AID 1224874); conditions: RealTime-Glo luminescence; max response: active compounds read low; also: nearly all actives have a fitted effect of over 50% in size; also: potency is read from the fitted curve at half-maximal effect
# How it was run: (§1)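 HEK293 + NanoLuc + prosubstrate, 600 cells/well; 5 h, 37 C/5% CO2; compound 23 nL in DMSO by pintool; 37 C; luminescence read at 0, 8, 16, 24, 32 and 40 h time points.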
# [2] = A CellTox Green Cytotoxicity Assay to monitor cytotoxicity in HEK293 cells - 24 hour (AID 1224875); also: series mostly up to about 77 µM; nearly all actives have a fitted effect of over 45% in size
# How it was run: (§2)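 Tox21 screen in HEK293: membrane-impermeant cyanine dye fluoresces on binding dead-cell DNA; compound pinned 5 h post-seeding, plates held at 37 C, signal read repeatedly through 40 h.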
# [3] = A CellTox Green Cytotoxicity Assay to monitor cytotoxicity in HepG2 cells - 16 hour (AID 1224876); also: nearly all actives have a fitted effect of over 45% in size
# How it was run: (§3)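 Measurements at 0, 8, 16, 24, 32 and 40 h of treatment captured CellTox Green fluorescence in HepG2 cells that had been co-plated with reagent and preincubated 5 h at 37 C/5% CO2.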
# [4] = qHTS RealTime-Glo MT Cell Viability Assay in HepG2 cells - 32 hour (AID 1224877); also: nearly all actives have a fitted effect of over 55% in size
# How it was run: (§4)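 Cells + NanoLuc/prosubstrate dispensed (600 cells/well) → 5 h at 37 C/5% CO2 → compounds in DMSO transferred → 40 h incubation at 37 C, luminescence read at 0, 8, 16, 24, 32, 40 h.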
# [5] = A CellTox Green Cytotoxicity Assay to monitor cytotoxicity in HepG2 cells - 24 hour (AID 1224878); also: nearly all actives have a fitted effect of over 45% in size
# How it was run: as §3
# [6] = A CellTox Green Cytotoxicity Assay to monitor cytotoxicity in HepG2 cells - 40 hour (AID 1224879); also: nearly all actives have a fitted effect of over 40% in size
# How it was run: as §3
# [7] = qHTS RealTime-Glo MT Cell Viability Assay in HEK293 cells - 0 hour (AID 1224880); also: top concentration of the series differs between compounds; nearly all actives have a fitted effect of over 45% in size
# How it was run: as §1
# [8] = A CellTox Green Cytotoxicity Assay to monitor cytotoxicity in HEK293 cells - 32 hour (AID 1224881); also: nearly all actives have a fitted effect of over 40% in size
# How it was run: as §2
# [9] = A CellTox Green Cytotoxicity Assay to monitor cytotoxicity in HepG2 cells - 0 hour (AID 1224882); also: nearly all actives have a fitted effect of over 35% in size
# How it was run: as §3
# [10] = A CellTox Green Cytotoxicity Assay to monitor cytotoxicity in HepG2 cells - 32 hour (AID 1224883); also: nearly all actives have a fitted effect of over 50% in size
# How it was run: as §3
# [11] = A CellTox Green Cytotoxicity Assay to monitor cytotoxicity in HEK293 cells - 8 hour (AID 1224884); also: nearly all actives have a fitted effect of over 35% in size
# How it was run: as §2
# [12] = qHTS RealTime-Glo MT Cell Viability Assay in HepG2 cells - 16 hour (AID 1224885); also: nearly all actives have a fitted effect of over 50% in size
# How it was run: as §4
# [13] = qHTS RealTime-Glo MT Cell Viability Assay in HEK293 cells - 24 hour (AID 1224886); also: nearly all actives have a fitted effect of over 50% in size; also: potency is read from the fitted curve at half-maximal effect
# How it was run: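 Tox21 10K qHTS, HEK293, 600 cells/well, RealTime-Glo reagent co-dispensed with cells; 5 h preincubation, compound by pintool, 37 C, luminescence at 0–40 h.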
# [14] = qHTS RealTime-Glo MT Cell Viability Assay in HEK293 cells - 8 hour (AID 1224887); also: nearly all actives have a fitted effect of over 50% in size; also: potency is read from the fitted curve at half-maximal effect
# How it was run: as §1
# [15] = A CellTox Green Cytotoxicity Assay to monitor cytotoxicity in HEK293 cells - 16 hour (AID 1224888); also: nearly all actives have a fitted effect of over 35% in size
# How it was run: as §2
# [16] = qHTS RealTime-Glo MT Cell Viability Assay in HepG2 cells - 0 hour (AID 1224889); also: nearly all actives have a fitted effect of over 50% in size
# How it was run: as §4
# [17] = A CellTox Green Cytotoxicity Assay to monitor cytotoxicity in HepG2 cells - 8 hour (AID 1224890); also: nearly all actives have a fitted effect of over 45% in size
# How it was run: as §3
# [18] = qHTS assay to identify small molecule antagonists of the estrogen receptor alpha (ER-alpha) signaling pathway using the BG1 cell line in the presence of 0.1 nM 17-beta-estradiol - cell viability counter screen (AID 1259241); also: nearly all actives have a fitted effect of over 40% in size
# How it was run: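 Measures cytotoxicity alongside the ER-alpha antagonist readout: VM7Luc4E2 cells, charcoal-stripped serum, 0.1 nM 17beta-estradiol final, 22 hr compound incubation at 37C, CellTiter-Fluor fluorescence.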
# [19] = qHTS assay to identify small molecule antagonists of the androgen receptor (AR) signaling pathway using the MDA cell line in the presence of 0.5 nM R1881 - cell viability counter screen (AID 1259242); also: nearly all actives have a fitted effect of over 45% in size; also: potency is read from the fitted curve at half-maximal effect
# How it was run: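 Concentration-response screen of compounds for toxicity in MDA-kb2 reporter cells: 16 hr at 37C with 0.5 nM R1881, endpoint live-cell protease fluorescence measured in the reporter wells.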
# [20] = biological target: Androgen receptor (Homo sapiens) (UniProt P10275); experiment: qHTS assay to identify small molecule antagonists of the androgen receptor (AR) signaling pathway using the MDA cell line in the presence of 0.5 nM R1881 (AID 1259243); also: nearly all actives have a fitted effect of over 50% in size
# How it was run: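 With R1881 held at 0.5 nM (final), compound effects on MMTV-luciferase expression in MDA-kb2 cells were scored by luminescence after a 16 hr, 37C incubation.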
# Androgen receptor (Homo sapiens), sequence (P10275 whole entry, looked up): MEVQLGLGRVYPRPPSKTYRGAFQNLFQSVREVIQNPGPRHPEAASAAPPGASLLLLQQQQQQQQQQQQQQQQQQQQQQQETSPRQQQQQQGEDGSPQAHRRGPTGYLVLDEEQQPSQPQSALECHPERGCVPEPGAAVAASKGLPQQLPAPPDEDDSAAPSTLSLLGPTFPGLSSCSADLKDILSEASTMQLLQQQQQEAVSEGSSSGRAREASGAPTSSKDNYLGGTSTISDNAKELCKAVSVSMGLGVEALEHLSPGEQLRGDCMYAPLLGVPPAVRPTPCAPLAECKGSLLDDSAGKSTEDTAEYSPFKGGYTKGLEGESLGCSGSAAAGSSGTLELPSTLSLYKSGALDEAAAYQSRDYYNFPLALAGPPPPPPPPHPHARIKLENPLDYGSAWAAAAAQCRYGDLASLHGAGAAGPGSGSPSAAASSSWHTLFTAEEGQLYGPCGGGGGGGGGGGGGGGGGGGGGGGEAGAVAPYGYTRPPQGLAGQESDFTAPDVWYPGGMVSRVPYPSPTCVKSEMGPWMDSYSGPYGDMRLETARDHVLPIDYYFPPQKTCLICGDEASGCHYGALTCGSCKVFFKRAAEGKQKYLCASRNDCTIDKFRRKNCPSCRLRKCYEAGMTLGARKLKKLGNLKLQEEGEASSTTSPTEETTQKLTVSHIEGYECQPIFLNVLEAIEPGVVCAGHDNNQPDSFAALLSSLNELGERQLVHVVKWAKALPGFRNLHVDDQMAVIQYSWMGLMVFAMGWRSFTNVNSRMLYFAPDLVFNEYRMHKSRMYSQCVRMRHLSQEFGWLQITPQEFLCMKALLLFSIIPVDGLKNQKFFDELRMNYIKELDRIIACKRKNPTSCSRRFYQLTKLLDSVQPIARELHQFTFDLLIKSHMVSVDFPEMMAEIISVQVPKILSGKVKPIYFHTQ
structure (smiles),measurement,setting,value
C=C(C)C(=O)OC(C)C,max response,[1],6%
same,Potency,[2],inactive
same,Potency,[3],inactive
same,Potency,[4],inactive
same,Potency,[5],inactive
same,Potency,[6],inactive
same,Potency,[7],inactive
same,Potency,[8],inactive
same,Potency,[9],inactive
same,Potency,[10],inactive
same,Potency,[11],inactive
same,Potency,[12],inactive
same,Potency,[13],inactive
same,Potency,[14],inactive
same,Potency,[15],inactive
same,Potency,[16],inactive
same,Potency,[17],inactive
same,Potency,[18],inactive
same,Potency,[19],inactive
same,Potency,[20],inactive
Cc1nc2ccccc2n1Cc1ccc(Cl)cc1,Potency,[1],1.69 µM (active)
same,Potency,[2],inactive
same,Potency,[3],inactive
same,Potency,[4],inactive
same,Potency,[5],inactive
same,Potency,[6],inactive
same,Potency,[7],inactive
same,Potency,[8],inactive
same,Potency,[9],inactive
same,Potency,[10],inactive
same,Potency,[11],inactive
same,Potency,[12],inactive
same,Potency,[13],1.9 µM (active)
same,Potency,[14],8.49 µM (active)
same,Potency,[15],inactive
same,Potency,[16],inactive
same,Potency,[17],inactive
same,Potency,[19],5.96 µM (active)
O=C(c1ccccc1)c1ccc2n1CCC2C(=O)O (centres undefined),max response,[1],0.683%
same,Potency,[2],inactive
same,Potency,[3],inactive
same,Potency,[4],inactive
same,Potency,[5],inactive
same,Potency,[6],inactive
same,Potency,[7],inactive
same,Potency,[8],inactive
same,Potency,[9],inactive
same,Potency,[10],inactive
same,Potency,[11],inactive
same,Potency,[12],inactive
same,Potency,[13],inactive
same,Potency,[14],inactive
same,Potency,[15],inactive
same,Potency,[16],inactive
same,Potency,[17],inactive
same,Potency,[18],inactive
same,Potency,[19],inactive
CCCCCCOC(=O)CCC,max response,[1],6.13%
same,Potency,[2],inactive
same,Potency,[3],inactive
same,Potency,[4],inactive
same,Potency,[5],inactive
same,Potency,[6],inactive
same,Potency,[7],inactive
same,Potency,[8],inactive
same,Potency,[9],inactive
same,Potency,[10],inactive
same,Potency,[11],inactive
same,Potency,[12],inactive
same,Potency,[13],inactive
same,Potency,[14],inactive
same,Potency,[15],inactive
same,Potency,[16],inactive
same,Potency,[17],inactive
same,Potency,[18],inactive
same,Potency,[19],inactive
CC1(C)[C@H]2CC[C@]1(C)[C@H](O)C2,max response,[1],-5.57%
same,Potency,[2],inactive
same,Potency,[3],inactive
same,Potency,[4],inactive
same,Potency,[5],inactive
same,Potency,[6],inactive
same,Potency,[7],inactive
same,Potency,[8],inactive
same,Potency,[9],inactive
same,Potency,[10],inactive
same,Potency,[11],inactive
same,Potency,[12],inactive
same,Potency,[13],inactive
same,Potency,[14],inactive
same,Potency,[15],inactive
same,Potency,[16],inactive
same,Potency,[17],inactive
same,Potency,[19],inactive
COc1ccc(C(C)=O)cc1,max response,[1],21.1%
same,Potency,[2],inactive
same,Potency,[3],inactive
same,Potency,[4],inactive
same,Potency,[5],inactive
same,Potency,[6],inactive
same,Potency,[7],inactive
same,Potency,[8],inactive
same,Potency,[9],inactive
same,Potency,[10],inactive
same,Potency,[11],inactive
same,Potency,[12],inactive
same,Potency,[13],inactive
same,Potency,[14],inactive
same,Potency,[15],inactive
same,Potency,[16],inactive
same,Potency,[17],inactive
same,Potency,[18],inactive
same,Potency,[19],inactive
same,Potency,[20],inactive
CCOc1nc2cccc(C(=O)O)c2n1Cc1ccc(-c2ccccc2-c2nn[nH]n2)cc1,max response,[1],9.75%
same,Potency,[2],inactive
same,Potency,[3],inactive
same,Potency,[4],inactive
same,Potency,[5],inactive
same,Potency,[6],inactive
same,Potency,[7],inactive
same,Potency,[8],inactive
same,Potency,[9],inactive
same,Potency,[10],inactive
same,Potency,[11],inactive
same,Potency,[12],inactive
same,Potency,[13],inactive
same,Potency,[14],inactive
same,Potency,[15],inactive
same,Potency,[16],inactive
same,Potency,[17],inactive
same,Potency,[18],inactive
same,Potency,[19],inactive
same,Potency,[20],inactive
